Bioassay records as filed in PubChem BioAssay.
GLP-1R agonist = qHTS of GLP-1 Receptor Agonists; Potency, µM (titrated, usually from 45.6 µM), for the others: top-dose activation, actives largely listed as activators; Glucagon-like peptide 1 receptor (Homo sapiens), P43220; 0.007% of 380,000 active; HEK293 GLP-1R CRE-luciferase, luminescence, 4-6 h; cells express a hypersensitive GLP-1R form; further: potency means the concentration at half of the fitted maximal effect; % of control where 0% means no effect
GLP1R inv ag = qHTS of GLP-1 Receptor Inverse Agonists (Inhibition Mode). 1.6% of 410,000 active. HEK293 GLP-1R CRE-luciferase, luminescence, 24 h; GLP-1R form is constitutively active. Glucagon-like peptide 1 receptor (Homo sapiens), P43220. AID 624417, 2012. Potency, µM (doses to about 38.3 µM), for inactives: at the top dose activity change, negative = inhibition, usual class: inhibitors; further: potency means the concentration at half of the fitted maximal effect; on the % scale 0 is the no-effect control and ±100 the full control effect; nearly all actives have a fitted effect of over 55% in size
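HEK293 cells stably co-expressing a cAMP-responsive luciferase reporter and constitutively active GLP-1R were seeded, incubated 12 h, then exposed to compounds for 24 h at 37 C. Luminescence was read 12 min after detection reagent; inverse agonists lower signal.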
HEK293 tox = qHTS of GLP-1 Receptor Inverse Agonists: Cytotox Screen | HEK293 cAMP-luciferase reporter cells, luminescence, 24 h | Potency, µM (highest dose often 38.3 µM), for the others: at the highest dose activity change, negative = inhibition, most hits filed as inhibitors | 0.13% of 410,000 active;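 further: loss of luciferase light is scored as toxicity; potency means the concentration at half of the fitted maximal effect; on the % scale 0 is the no-effect control and ±100 the full control effect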
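Seeding density was 200 cells/uL; after overnight-length (12 h) culture, 23 nL compounds went on for 24 h at 37 °C. Readout used a luciferase detection reagent, luminescence taken after 12 min at room temperature.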
KCNH2 3.1 inh = qHTS for Inhibitors of KCHN2 3.1: Mutant qHTS; U2OS KCNH2 3.1, thallium flux FluxOr; active compounds read low; activity change, % (tested at about 1.8 µM); Potassium voltage-gated channel subfamily H member 2, brain isoform KCNH2 3.1 (human); AID 720553, 2013; 0.95% of 340,000 active;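 active means maximum activity change below -70%; inconclusive means maximum activity change from -70% to -50%; inactive means maximum activity change above -50%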;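 further: thallium influx rate constant from kinetic fluorescence after stimulation buffer; on the % scale 0 is the no-effect control and ±100 the full control effect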
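Kinetic fluorescence (2 min after stimulation buffer) measures Tl+ influx through KCNH2 3.1 expressed by viral transduction in U2OS cells; the rate constant is normalized against DMSO controls serving as positive and negative references.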
KCNH2 WT inh = qHTS for Inhibitors of KCHN2 3.1: Wildtype qHTS; U2OS, BacMam KCNH2, thallium flux FluxOr; active compounds read low; activity change, % at 1.84 µM; AID 720551, 2013; Voltage-gated inwardly rectifying potassium channel KCNH2 (Homo sapiens), Q12809; 0.37% of 340,000 active;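 active means maximum activity change below -70%; inconclusive means maximum activity change between -70% and -50%; inactive means maximum activity change above -50%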; further: on the % scale 0 is the no-effect control and ±100 the full control effect
Target sequence (Q12809 whole entry, looked up): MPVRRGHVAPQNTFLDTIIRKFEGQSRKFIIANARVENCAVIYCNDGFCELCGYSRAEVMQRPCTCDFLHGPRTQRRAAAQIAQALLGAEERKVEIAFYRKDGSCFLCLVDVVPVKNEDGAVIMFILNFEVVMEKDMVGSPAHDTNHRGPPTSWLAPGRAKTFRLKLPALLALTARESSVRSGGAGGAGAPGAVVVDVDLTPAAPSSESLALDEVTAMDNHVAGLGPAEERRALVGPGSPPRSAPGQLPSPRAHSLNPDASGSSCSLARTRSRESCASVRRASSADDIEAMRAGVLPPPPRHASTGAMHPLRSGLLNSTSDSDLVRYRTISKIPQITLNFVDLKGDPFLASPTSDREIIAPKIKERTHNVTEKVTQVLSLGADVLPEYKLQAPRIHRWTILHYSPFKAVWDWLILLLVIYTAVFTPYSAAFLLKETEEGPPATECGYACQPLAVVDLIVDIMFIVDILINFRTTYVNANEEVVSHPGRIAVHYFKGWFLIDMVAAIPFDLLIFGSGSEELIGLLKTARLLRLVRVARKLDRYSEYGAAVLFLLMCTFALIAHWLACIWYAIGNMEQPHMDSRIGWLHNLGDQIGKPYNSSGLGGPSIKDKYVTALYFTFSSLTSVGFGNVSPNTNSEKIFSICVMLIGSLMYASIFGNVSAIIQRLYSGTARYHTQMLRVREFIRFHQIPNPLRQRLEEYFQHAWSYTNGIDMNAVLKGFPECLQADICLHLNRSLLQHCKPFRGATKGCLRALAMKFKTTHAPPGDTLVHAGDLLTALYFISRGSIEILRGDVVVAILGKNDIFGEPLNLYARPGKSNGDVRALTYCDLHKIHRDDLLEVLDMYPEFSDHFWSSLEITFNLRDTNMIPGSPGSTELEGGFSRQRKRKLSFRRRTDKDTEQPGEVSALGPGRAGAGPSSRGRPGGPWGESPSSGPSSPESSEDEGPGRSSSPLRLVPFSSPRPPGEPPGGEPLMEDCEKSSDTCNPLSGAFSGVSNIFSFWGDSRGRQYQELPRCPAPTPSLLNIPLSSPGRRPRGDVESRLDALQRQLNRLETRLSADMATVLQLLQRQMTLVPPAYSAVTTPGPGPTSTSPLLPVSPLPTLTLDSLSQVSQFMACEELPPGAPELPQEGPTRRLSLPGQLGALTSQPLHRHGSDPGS
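U2OS cells transduced with wild-type KCNH2 virus are loaded with FluxOr dye for 45 min, and thallium flux is measured in kinetic reads before and after stimulation buffer. Rate constants are normalized to DMSO controls.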
GLS inhibitor = qHTS for Inhibitors of Glutaminase (GLS). Glutaminase kidney isoform, mitochondrial (Homo sapiens), O94925. GLS enzymatic activity, qHTS titration. Potency, µM (doses to about 45.5 µM), for inactives: at the highest dose activity change, negative = inhibition, usual class: inhibitors. 0.21% of 410,000 active; further: potency means the concentration at half of the fitted maximal effect; on the % scale 0 is the no-effect control and ±100 the full control effect
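Human kidney-isoform GLS in 45 mM KH2PO4 pH 8.2, 0.02% Tween-20, with compound, started with 1mM L-Glutamine (added stock). Glutamate oxidase/HRP/Amplex red coupled fluorescence read at start and after 30 min at RT.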
* hit, by the source's call; i = inactive; ? = inconclusive; . = no result given; [ ] = another dose, or the depositor's remark. Rows were chosen to be rich in hits. Some 2.8% of all compounds tested hit in one or more screens of this group. Unless noted, the call rests on the fitted dose curve; in most records, active means well fitted curve in the direction sought with a large enough effect; inconclusive means small, poorly fitted or top-dose-only effect, or another doubt; inactive means no such curve, though single readings can be large; an effect the other way counts as inactive or inconclusive.

SMILES | GLP-1R agonist | GLP1R inv ag | HEK293 tox | KCNH2 3.1 inh | KCNH2 WT inh | GLS inhibitor
CC[N+]1(C)CCC(O)(/C=C/c2ccccc2)C(C(=O)/C=C/c2ccccc2)C1 (centres undefined) | -15% | 10µM* | ? | . | 0 | 35%
Cc1sc2ncn(CC(=O)N3CCN(c4ccccc4F)CC3)c(=O)c2c1S(=O)(=O)N1CCN(c2ncccn2)CC1 | -2% | 14% | 1% | . | . | -4%
O=C(NCc1ccccc1)c1onc(CSc2ccccc2)c1C(=O)NCC1CC1 | -4% | 3.5µM* | 0% | -1 | -13 | -7%
COCCn1c(CNC(=O)c2cccc(N(C)C)c2)nc2cccnc21 | . | 43% | -4% | . | . | 7%
O=C(COc1ccccc1)Nc1ccc2oc(=O)ccc2c1 | 12% | 8% | -8% | 14 | 4 | 7%
Cc1cc(N2CC(C)OC(C)C2)nc2ccccc12 (centres undefined) | 13% | -24% | -4% | -27 | -2 | 0%
O=C(c1cccc([N+](=O)[O-])c1)N1CCCC(C(=O)N2CCN(c3ccccc3)CC2)C1 (centres undefined) | -5% | -8% | 6% | 3 | -2 | 35%
Cc1cccc(C)c1NC(=O)CN1C(=O)c2cccc3cccc1c23 | . | 10% | -13% | . | . | -5%
CCOc1ccccc1CN1CCc2nc(N3CCN(c4ccccc4F)CC3)ncc2C1 | . | 10µM* | 2% | . | . | -6%
O=C(C1CCCN(S(=O)(=O)c2ccc(Br)s2)C1)N1CCN(c2ccccc2F)CC1 (centres undefined) | . | 8% | -1% | . | . | 2%
Clc1ccc(CNc2nc(CN3CCOCC3)nc3scc(-c4ccccc4)c23)cc1 | -3% | 3.2µM* | ? | -17 | 15 | 7%
O=C(Nc1ccccc1Cl)C1C2CCC3C(CCC21)C3(Cl)Cl (centres undefined) | 7% | 10% | 2% | 1 | -1 | 11%
COc1ccc(OC)c(CNC(=O)c2c(C)oc3ncn(CC(C)C)c(=O)c23)c1 | . | 14% | 7% | . | . | -11%
Cc1cccc(N2C(=O)CSC23C(=O)N(CC(=O)NCc2ccccc2Cl)c2ccccc23)c1 (centres undefined) | 2% | 10µM* | 2% | . | . | -1%
CNC(=S)NC1CC2CCCC(C1)N2Cc1ccc(C)cc1 (centres undefined) | -5% | -24% | -5% | -83* | . | 5%
CC(Sc1nncs1)C(=O)Nc1ccc(S(=O)(=O)Nc2ncccn2)cc1 (centres undefined) | -1% | 6% | 6% | 14 | -22 | 2%
CN(C)S(=O)(=O)Oc1ccsc1C(=O)Nc1ccc(Cl)c(Cl)c1 | -1% | 10µM* | 21% | -8 | -23 | -5%
O=C(NCCc1ccncc1)Nc1ccc(Cl)c(Cl)c1 | -1% | ? | 5% | -82* | -13 | -13%
Cc1nn(-c2ccc(Cl)nn2)c(=O)c2ccccc12 | 6% | -2% | -5% | -4 | 8 | -1%
O=C(CSc1ncccn1)NC(=O)Nc1ccc2c(c1)OCCO2 | 2% | 1% | 8% | 2 | -7 | 4%
OC(c1ccc(OCc2ccccc2)cc1)c1nnc(-c2ccccc2)o1 (centres undefined) | -8% | -20% | -16% | -8 | -2 | 1%
C1=CC2=NC34CCCCC3CC3=C(CCCC3)N4C2=CC1=NC1CCCCC1 (centres undefined) | -6% | 10µM* | ? | -16 | -10 | -6%
OC(c1ccccc1)c1nc(/C=C/c2ccccc2)cs1 (centres undefined) | 0% | 3% | 3% | . | . | 2%
O=C(N/N=C/c1cn(-c2ccccc2)nc1-c1cccs1)c1ccc(Cl)cc1 | 4% | 6.3µM* | -16% | -42 | 1 | 6%
CC(C)c1nnc(NC(=O)C2CCN(C(=O)Nc3ccc(Cl)cc3)CC2)s1 | 14% | 4µM* | -6% | -8 | -9 | 10%
SMILES | GLP-1R agonist | GLP1R inv ag | HEK293 tox | KCNH2 3.1 inh | KCNH2 WT inh | GLS inhibitor
O=C1/C(=C/C=C/c2ccco2)SC(=S)N1NS(=O)(=O)c1ccccc1 | -2% | ? | ? | -6 | -18 | 16µM*
Cc1ccc2nc(NC(=O)Cn3nc(C)c([N+](=O)[O-])c3C)sc2c1 | -1% | -16% | 19% | -94* | -8 | 14%
CC(=O)c1ccc(OC(=O)C2CSC3(C)CCC(=O)N23)cc1 (centres undefined) | -2% | 4% | -16% | -21 | 1 | -6%
COc1cccc(N2CCN(C(=O)c3cccc(NC4=NC5CS(=O)(=O)CC5S4)c3)CC2)c1 (centres undefined) | 0% | 12% | 9% | 9 | 17 | 15%
CCOc1cc(CNCc2cccs2)cc(Br)c1OCC | 14% | 10µM* | -10% | -1 | 5 | 4%
COc1ccccc1NS(=O)(=O)c1cc(NC(=O)c2ccc(NC(C)=O)cc2)ccc1N1CCOCC1 | -2% | 8% | -27% | -4 | -13 | -21%
O=C(Nc1cccc(Cl)c1)C1CCCN(c2ncnc3c2nc2n3CCCCC2)C1 (centres undefined) | . | 46% | ? | . | . | -3%
CCOc1ccc(CCNC(=O)Nc2cccc(OC)c2)cc1OCC | -3% | 11µM* | -18% | -17 | 9 | -3%
COc1ccc(OC)c(CN2CCC(CO)(CCOc3ccccc3)CC2)c1 | 4% | ? | 1% | -75* | 69 | -15%
CCn1cc(Cl)c(C(=O)Nc2nccs2)n1 | 1% | 2% | -6% | -12 | -3 | 1%
CN1CCCC(CN2c3ccccc3Sc3ccccc32)C1 (centres undefined) | 7% | 10µM* | -20% | -8 | 22 | 20%
Cc1nc2[nH]c(=S)[nH]c(=O)c2nc1C | -13% | -16% | -5% | 25 | -2 | 15%
Cc1cc(C)n(-c2nc(NCC3CCCO3)c3c4c(sc3n2)COC(C)(C)C4)n1 (centres undefined) | 1% | ? | 3.2µM* | 0 | 12 | 0%
CCC(C)(C)NC(=O)Cn1c(=O)ccc2cc(S(=O)(=O)N3CCC(C)CC3)ccc21 | . | 4% | 18% | . | . | -2%
